The panel holds about 83,000 compounds, 20% with a hit somewhere; the sample as a whole holds those more often.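 Assay: single dose, 48 h. Readout: percent growth (0 = no net growth; negative = cell death). Active: <10.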
Experiments:
Assay in all cases: NCI-60 one-dose screen, 48 h (100 = growth as untreated, 0 = no growth, -100 = all killed)
Details in all cases: 10 µM unless noted
DU-145 prostate = test system: DU-145 prostate
K-562 leukemia = test system: K-562 leukemia
MALME-3M melanoma = test system: MALME-3M melanoma
MDA-MB-231 breast = test system: MDA-MB-231 breast
RXF 393 renal = test system: RXF 393 renal
SF-268 CNS = test system: SF-268 CNS
SF-295 CNS = test system: SF-295 CNS
SF-539 CNS = test system: SF-539 CNS
UACC-257 melanoma = test system: UACC-257 melanoma
M14 melanoma = test system: M14 melanoma
HCT-15 colon = test system: HCT-15 colon
HT29 colon = test system: HT29 colon
SNB-75 CNS = test system: SNB-75 CNS
SNB-19 CNS = test system: SNB-19 CNS
U251 CNS = test system: U251 CNS
PC-3 prostate = test system: PC-3 prostate
SK-MEL-5 melanoma = test system: SK-MEL-5 melanoma
UACC-62 melanoma = test system: UACC-62 melanoma
LOX IMVI melanoma = test system: LOX IMVI melanoma
SK-MEL-28 melanoma = test system: SK-MEL-28 melanoma

Measured: growth

COc1cc(C2=NN(c3ccccc3)C(c3cccc(Nc4ccnc5cc(C(F)(F)F)ccc45)c3)C2)cc(OC)c1OC (stereo not given)
inactive: DU-145 prostate 93.6% | K-562 leukemia 68.2% | MALME-3M melanoma 92.1% | MDA-MB-231 breast 85.9% | RXF 393 renal 73.7% | SF-268 CNS 74.3% | SF-295 CNS 64.8% | SF-539 CNS 100% | UACC-257 melanoma 97.3% | M14 melanoma 92.9% | HCT-15 colon 78.1% | HT29 colon 71% | SNB-75 CNS 106% | SNB-19 CNS 92.8% | U251 CNS 95.5% | PC-3 prostate 72.4% | SK-MEL-5 melanoma 89.8% | UACC-62 melanoma 83.5% | LOX IMVI melanoma 81.9% | SK-MEL-28 melanoma 100%

COc1ccc(OCC(=O)OC(C)C)cc1
inactive: DU-145 prostate 101% | K-562 leukemia 98.7% | MALME-3M melanoma 91.1% | MDA-MB-231 breast 98.1% | RXF 393 renal 80.5% | SF-268 CNS 92.5% | SF-295 CNS 96.6% | SF-539 CNS 98% | UACC-257 melanoma 97.7% | M14 melanoma 98.6% | HCT-15 colon 98.4% | HT29 colon 101% | SNB-75 CNS 85% | SNB-19 CNS 99.2% | U251 CNS 104% | PC-3 prostate 103% | SK-MEL-5 melanoma 96.4% | UACC-62 melanoma 96.6% | LOX IMVI melanoma 87.2% | SK-MEL-28 melanoma 102%

Cc1cc2ccccc2c[n+]1CC(=O)c1ccc(-c2ccccc2)cc1
inactive: DU-145 prostate 65.8% | K-562 leukemia 11% | MALME-3M melanoma 71.4% | MDA-MB-231 breast 51.1% | RXF 393 renal 62.5% | SF-268 CNS 73.4% | SF-295 CNS 42.4% | SF-539 CNS 75.5% | UACC-257 melanoma 50.3% | M14 melanoma 47.3% | HCT-15 colon 84% | HT29 colon 24.8% | SNB-75 CNS 61.4% | SNB-19 CNS 58.8% | U251 CNS 42.7% | PC-3 prostate 29.7% | SK-MEL-5 melanoma 21.6% | UACC-62 melanoma 71.2% | LOX IMVI melanoma 54% | SK-MEL-28 melanoma 84%

From PubChem BioAssay (NCI)
